The record followed here is PubChem BioAssay (NCATS).

Records with an inconclusive call do not appear. A number with no mark means an inactive call. Active and inactive are the calls of the source. The call rests on the fitted dose curve; in most records, active means well fitted activation curve with a large enough effect; inconclusive means small, poorly fitted or top-dose-only effect, or effect the other way; inactive means flat fitted curve, though single readings scatter.

This experiment can be described thus: Cellular Toxicity (caspase-3) NIH 3T3 (AID 666).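 Further: caspase signal read after 16 h compound exposure.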 The settings on record: NIH 3T3 caspase-3 activation, apoptosis/toxicity, 0% DMSO, 100% is 100 µM tamoxifen; series mostly up to 92.2 µM; caspase-3 activation: at the top concentration. The source says: NIH Chemical Genomics Center [NCGC]
NIH Molecular Libraries Screening Centers Network [MLSCN]
National Institutes of Environmental Health Sciences [NIEHS]
National Toxicology Program [NTP]
We have developed a 1536-well cell-based assay for quantitative high throughput screening (qHTS) against a number of cell lines to determine in vitro caspase 3/7 of small molecules. This particular assay uses the NIH 3T3 cell line which is derived from mouse fibroblasts.
NCGC Assay Protocol Summary:
The Caspase-Glo 3/7 assay (Promega) is a homogeneous method to measure caspase-3 and caspase-7 activities in cultured cells. The quantitation of caspase 3/7 activity is based on the cleavage of a peptide-aminoluciferin substrate. After caspase cleaves the substrate the free aminoluciferin is liberated and serves as the substrate of luciferase, which generates the light. The luminescent signal is proportional to amount of caspase 3/7 activity present.
Using the Caspase-Glo 3/7 assay, the amount of caspase 3/7 activity was measured in the NIH 3T3 cell line with complete culture medium following compound treatment for 16 hours. The assay was performed in opaque white 1536-well plates. In the screen, tamoxifen and doxorubicin were used as positive controls. Library compounds were measured for their ability to cause the activation of caspase 3/7 in the cell line, as reflected by an increase in luminescence signal, in a concentration-dependent manner. Data were normalized to the controls for basal activity (DMSO only) and 100% stimulation (100 uM tamoxifen). AC50 values were determined from concentration-response data modeled with the standard Hill equation.
qHTS protocol for caspase 3/7 assay in NIH 3T3 cells
[Step] [Parameter] [Value] [Description]
1. Reagent; 5 uL; 1000 NIH 3T3 cells/well
2. Time; 5 hr; 37 °C incubation
4. Controls; 23 nL; Tamoxifen 0.23 uM to 100 uM & Doxorubicin 7.0 pM to 100 uM
5. Time; 16 hr; 37 °C incubation
6. Reagent; 5 uL; Caspase-Glo 3/7 reagent
7. Time; 20 min; Room Temperature
8. Detection; Luminescence; Viewlux plate reader
Keywords: caspase 3/7, apoptosis, NIH 3T3 cell line, luminescence, NTPHTS, NTPHTS_NCGC, NIEHS, EPA, DSSTox, MLSMR, MLSCN, NIH Roadmap, qHTS, NCGC
In the case of `O=S(=O)(O)c1ccccc1`, the “caspase-3 activation” value is -3.07%.

Regarding `CN(C)CCCCCCN(C)C`, the “caspase-3 activation” value is -0.527%.

For the compound `COC(=O)c1ccc(C)cc1`, the “caspase-3 activation” value is -0.314%.

For `COC(=O)c1ccc(C=O)cc1`, the “caspase-3 activation” value was 0.271%.

For `c1ccc2c(c1)[nH]c1ccccc12`, the “caspase-3 activation” value is -5.56%.

In the case of `C1OCOCO1`, the “caspase-3 activation” value was -0.307%.

With `CC12CCC(CC1=O)C2(C)C` (stereo not given), the “caspase-3 activation” value was 1.36%.

Turning to `C=CC(=O)OCCOCCOCCOCCOC(=O)C=C`, the outcome was inactive.

With `c1ccc2scnc2c1`, the “caspase-3 activation” value is -5.4%.

As for `C/C=C\c1ccc(OC)cc1`, the “caspase-3 activation” value was -1.48%.

As for `CCCCCCCCO`, the “caspase-3 activation” value is -1.96%.

As to `Clc1cc(Cl)c(Cl)c(Cl)c1Cl`, the “caspase-3 activation” value is -2.1%.

In the case of `O[C@@H]([C@H](O)[C@@H](O)CBr)[C@@H](O)CBr`, the “caspase-3 activation” value is -3.12%.

On to `CCCCOCCO`, for which the call was inactive.

Take `CN(C)C=O`: the outcome was inactive.

Take `Cc1ccc([N+](=O)[O-])cc1N`: the “caspase-3 activation” value is -3.25%.

`CCO[Si](CCCN)(OCC)OCC`: the “caspase-3 activation” value is 3.2%.

Consider `CCCN(CCC)C(=O)SCC`, for which the “caspase-3 activation” value was -1.97%.

Take `CCCCCCCCCCCCCC(=O)O`: the “caspase-3 activation” value is -11.7%.

For the compound `O=C(O)c1ccccc1`, the “caspase-3 activation” value is 0.682%.

Regarding `CC1=CC(C)(C)Nc2ccccc21`, the result was inactive.

Regarding `COCC(=O)O`, the “caspase-3 activation” value is 0.439%.

With `NC1=NC(S)C2N=CN=C2N1` (stereo not given), the “caspase-3 activation” value was 9.48%.

`O=[N+]([O-])c1cccc(Cl)c1Cl`: the “caspase-3 activation” value is 0.964%.

Take `Nc1ccc(Cl)cc1Cl`: the “caspase-3 activation” value was 4.1%.

With `C=Cc1ccccc1Cl`, the “caspase-3 activation” value is -2.13%.

For `COc1ccc2nc(N)sc2c1`, the “caspase-3 activation” value was -17.4%.

For `Cc1ccc(N)c([N+](=O)[O-])c1`, the “caspase-3 activation” value was -5%.

Turning to `S=C1NC=NC2N=CNC12` (stereo not given), the “caspase-3 activation” value was 10.3%.

With `O=C(/C=C/c1ccc(O)c(O)c1)O[C@@H](C(=O)O)[C@@H](OC(=O)/C=C/c1ccc(O)c(O)c1)C(=O)O`, the “caspase-3 activation” value is -0.0876%.

As to `CC(=O)OC/C=C(\C)CCC=C(C)C`, the “caspase-3 activation” value is 3.22%.

For the compound `C=CC(=C)CCC=C(C)C`, the “caspase-3 activation” value is 0.842%.

Consider `COc1ccc(/C=C/c2cc(OC)cc(=O)o2)cc1`, for which the “caspase-3 activation” value was -22.1%.

Turning to `COc1cc(/C=C/c2ccccc2)oc(=O)c1`, the “caspase-3 activation” value is -16.8%.

Consider `CCCCC(CC)CN` (stereo not given), for which the compound was called inactive.

On to `OCCNCCO`, for which the “caspase-3 activation” value was -2.02%.

Regarding `O=C1CCc2ccccc2O1`, the “caspase-3 activation” value was 0.089%.

Take `Cc1ccc([N+](=O)[O-])c(C)c1`: the “caspase-3 activation” value was -2.04%.

`O=NO`: the compound was classed as inactive.

`Cc1ccccc1C`: the compound was classed as inactive.
